CYP2C19 activ = increases human CYP2C19 enzyme activity. AID 1025. 96,000 tested, under 10 active. P33261. activation factor at 5 µM. recombinant CYP2C19, luciferin-H EGE luminescence; active compounds read high; 0 = fully inhibited enzyme, 1 = untreated enzyme;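 active = activation factor of at least 2 at 5 µM in the primary screen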
CYP2C9 inhib = inhibitors of human CYP2C9; P11712; CYP2C9 Supersomes, luciferin-H conversion, luminescence; inhibition, % at 5 µM; 96,000 compounds, 20% hits; AID 777;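 active = blocking of liver enzyme CYP2C9 beyond about 50% at 5 µM, limit read from the data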
Target sequence (P11712 whole entry, looked up): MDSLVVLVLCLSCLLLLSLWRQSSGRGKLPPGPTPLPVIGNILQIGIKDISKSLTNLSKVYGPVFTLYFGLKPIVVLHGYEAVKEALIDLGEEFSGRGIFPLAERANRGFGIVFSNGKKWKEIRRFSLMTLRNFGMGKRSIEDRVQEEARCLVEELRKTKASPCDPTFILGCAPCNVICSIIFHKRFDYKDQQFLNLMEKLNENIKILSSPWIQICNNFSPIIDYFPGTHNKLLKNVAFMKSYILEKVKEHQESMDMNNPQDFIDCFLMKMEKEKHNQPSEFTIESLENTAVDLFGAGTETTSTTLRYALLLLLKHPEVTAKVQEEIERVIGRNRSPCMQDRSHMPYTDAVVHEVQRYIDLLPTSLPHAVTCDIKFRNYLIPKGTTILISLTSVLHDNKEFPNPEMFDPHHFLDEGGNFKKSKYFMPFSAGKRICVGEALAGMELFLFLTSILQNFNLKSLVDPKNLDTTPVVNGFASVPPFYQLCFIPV
cytoskel mod = cytoskeleton assembly modification; HUVEC TNFa F-actin phalloidin imaging, high content; inhibition, % at 2 µM; 91,000 compounds, 0.18% hits;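 active = inhibition above the batch mean plus 3 SD and confirmed as a hit by visual image inspection, cut at about 30% in these data, passing the limit was not always enough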
CYP2C19 inhib = human CYP2C19 inhibition; P33261; CYP2C19 Supersomes, luciferin-H EGE luminescence, 30 min; inhibition, % at 5 µM; 96,000 compounds, 21% hits;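 active = CYP2C19 inhibition above a set limit at 5 µM in the primary screen, cut at about 50% in these data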
E-sel TNF inh = blocks E-selectin expression induced by TNF alpha; HUVEC TNFa-induced E-selectin immunofluorescence, high content; inhibition, % at 2 µM; 120,000 compounds, 0.71% hits; AID 1246;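 active = inhibition above the batch mean plus 3 SD, and confirmed as a hit on visual image review, cut at about 43% in these data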
CYP2C9 act = activators of human CYP2C9. recombinant CYP2C9, luciferin-H conversion, luminescence; active compounds read high; factor 1 = untreated enzyme, 0 = blocked. P11712. 96,000 compounds, 1.4% hits. activation factor at 5 µM;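 active = activation factor of 2 or more for CYP2C9 at a 5 µM dose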
Of the large screens only hits and unclear results are named; the others gave an inactive call. An excerpt weighted towards active compounds, which were near 22% of everything screened.

CCC(C)C1C(C#N)=C(N)OC2=C1C(=O)CC(C)(C)C2 (stereo not drawn)	none (no result: CYP2C19 activ, CYP2C9 inhib, CYP2C19 inhib, CYP2C9 act)
Cc1ccnc(NC(=O)c2cc(S(=O)(=O)N3CCCCC3)ccc2Cl)c1	CYP2C9 inhib 88.4
Cc1nc2ncnn2c(C)c1CCC(=O)N1CCc2ccccc21	none (no result: cytoskel mod)
C/C(CC(=O)Nc1ccc(N(C)C)cc1)=N\NC(=O)c1ccc([N+](=O)[O-])cc1Cl	none (no result: CYP2C19 activ, CYP2C9 inhib, cytoskel mod, CYP2C19 inhib, CYP2C9 act)
COc1ccc(NC(=S)N/C(=N/CS(=O)(=O)c2ccccc2)c2ccccc2)cc1	none (no result: CYP2C19 activ, CYP2C9 inhib, CYP2C19 inhib, CYP2C9 act)
O=C(NCc1cccnc1)c1sc2ccccc2c1Cl	CYP2C19 inhib 88 (no result: E-sel TNF inh)
C/C(N)=C(/C#N)C(=O)CSc1nc2ccc(C)cc2[nH]1	CYP2C9 inhib 62.6, CYP2C19 inhib 88.4 (no result: cytoskel mod)
Brc1cccc(-c2cnc3n2CCCCC3)c1	CYP2C19 inhib 83
O=C(CCSCc1ccccc1Cl)N1CCN(c2ccccn2)CC1	none
CC1CCCN(c2nc3ccccc3nc2C(C#N)C(=O)OC2CCCCC2)C1 (stereo not drawn)	none
COc1ccc(S(=O)(=O)Nc2nc3n(n2)C(c2ccc(Cl)cc2)CC(=O)N3)cc1 (stereo not drawn)	none (no result: cytoskel mod)
CN(c1ccccc1C(=O)N1CCc2ccccc2C1)S(C)(=O)=O	CYP2C9 inhib 83.5, CYP2C19 inhib 93.2
COc1ccc(C2C(C(=O)OCC(=O)Nc3ccc(C)cc3)CCC(=O)N2c2ccc(OC)cc2)cc1 (stereo not drawn)	CYP2C9 inhib 74.5, CYP2C19 inhib 75.2
Cc1cc(C(=O)CSc2nnc(-c3ccc(Cl)cc3)n2CC2CCCO2)c(C)n1C (stereo not drawn)	none
O=Cc1ccc(OCc2ccccn2)cc1	E-sel TNF inh 44.5 (no result: CYP2C19 activ, CYP2C9 inhib, CYP2C19 inhib, CYP2C9 act)
Cn1c(SCC(=O)NCc2ccco2)nnc1-c1ccccc1	none (no result: CYP2C19 activ, CYP2C9 inhib, CYP2C19 inhib, CYP2C9 act)
CCCNS(=O)(=O)c1ccc(OCC(=O)NCc2ccc3c(c2)OCO3)cc1	CYP2C9 inhib 62.2, CYP2C19 inhib 54.4
COc1ccc(-n2cnnc2SCC(=O)c2cc(C)n(Cc3cccs3)c2C)cc1	CYP2C9 inhib 76, CYP2C19 inhib 99
Cc1cc(C(=O)N(C)Cc2ccc(Br)cc2)no1	CYP2C19 inhib 92 (no result: cytoskel mod)
COc1ccc(/C=N\NC(=O)COc2ccc(C(C)(C)C)cc2)cc1Cn1nc(C)cc1C	CYP2C9 inhib 95, CYP2C19 inhib 53
Cc1cccc(C)c1N1C(=O)CC(N(O)c2ccccc2)C1=O (stereo not drawn)	CYP2C19 inhib 97
c1ccc(SCc2nc(-c3cccnc3)no2)cc1	CYP2C9 inhib 59.4, CYP2C19 inhib 93.3
Cc1ccccc1C(=O)O/N=C/c1c(N2CCOCC2)n(C)c2ccccc12	CYP2C9 inhib 88
Nc1scc2c(C(=O)N/N=C/c3ccc(Cl)cc3)nn(-c3ccccc3)c(=O)c12	CYP2C9 inhib 54
Cc1ccc(S(=O)(=O)Cn2nnnc2CN(Cc2ccco2)Cc2cccs2)cc1	none (no result: CYP2C19 activ, CYP2C9 inhib, CYP2C19 inhib, CYP2C9 act)
c1ccc(CCn2nnnc2CN2CCCc3ccccc32)cc1	CYP2C9 inhib 67, CYP2C19 inhib 96
CC1(C)CC(=O)c2c(nc(SCC(=O)Nc3nsc(-c4ccccc4)n3)c(C#N)c2-c2ccccc2)C1	CYP2C9 inhib 85, CYP2C19 inhib 54
COc1ccc(C2=NNC(c3cccs3)=Nc3ccc(OC)cc32)cc1	E-sel TNF inh 74.3 (no result: CYP2C19 activ, CYP2C9 inhib, CYP2C19 inhib, CYP2C9 act)
Cc1ccccc1C(=O)NC1CCN(C(=O)N2CCOCC2)CC1	none (no result: CYP2C19 activ, CYP2C9 inhib, CYP2C19 inhib, CYP2C9 act)
CCCCNC(=O)CSc1nnc(-c2c[nH]c3ccccc23)n1CC1CCCO1 (stereo not drawn)	CYP2C19 inhib 53
COc1cccc(NC(=O)CSc2nncn2-c2ccccn2)c1	CYP2C19 inhib 62
COC(=O)c1ccc(N2CCN(S(=O)(=O)c3ccc4ccccc4c3)CC2)c([N+](=O)[O-])c1	none (no result: cytoskel mod, E-sel TNF inh)
COc1ccc(C(=O)N2CCc3ccccc32)cc1	none (no result: CYP2C19 activ, CYP2C9 inhib, CYP2C19 inhib, CYP2C9 act)
CC(C)C(NS(=O)(=O)c1cccs1)C(=O)NCc1ccc2c(c1)OCO2 (stereo not drawn)	CYP2C9 inhib 84, CYP2C19 inhib 94 (no result: cytoskel mod)
CCNC(=S)N/N=C(\C)c1ccc2c(c1)OCCO2	none (no result: CYP2C19 activ, CYP2C9 inhib, cytoskel mod, CYP2C19 inhib, CYP2C9 act)
O=C(CC1Oc2ccccc2NC1=O)NC1CC1 (stereo not drawn)	none
C=CCn1nnc2sc3c(c2c1=O)CCC(C)C3 (stereo not drawn)	CYP2C19 inhib 96.9
COCCCn1c(SCc2nnc(-c3ccc(OC)c(OC)c3)o2)nc2ccccc2c1=O	none (no result: CYP2C19 activ, CYP2C9 inhib, CYP2C19 inhib, CYP2C9 act)
COc1ccc(Cl)cc1NC(=O)Cn1c(=O)n2nc(C)nc2c2ccccc21	CYP2C19 inhib 58.6 (no result: cytoskel mod, E-sel TNF inh)
CCc1ccc(/C=C2/SC(=S)N(CC(=O)Nc3nc4ccccc4s3)C2=O)cc1	CYP2C9 inhib 53
Cc1ccc(O)c(-c2cc(C(F)(F)F)[nH]n2)c1	none
O=C(Nc1ccc(F)cc1)c1ccccc1	none

Bioassay records as filed in PubChem BioAssay.
